Bioassay records from PubChem BioAssay.
The full list was thinned out, with hits kept by preference.
Dicer inh = blocks human Dicer maturation of pre-miR-21 | z-score at 25 µM | Q9UPY3 | cat-ELCCA pre-miR-21 Dicer processing, chemiluminescence; hits give high values | hit rate 6% among 47,000; in the data active = z-score above about 3, passing the limit was not always enough;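 note: plate controls were vehicle for no effect and no enzyme for full effect; higher signal means more uncleaved substrate so more Dicer inhibition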
Target sequence (Q9UPY3 whole entry, looked up): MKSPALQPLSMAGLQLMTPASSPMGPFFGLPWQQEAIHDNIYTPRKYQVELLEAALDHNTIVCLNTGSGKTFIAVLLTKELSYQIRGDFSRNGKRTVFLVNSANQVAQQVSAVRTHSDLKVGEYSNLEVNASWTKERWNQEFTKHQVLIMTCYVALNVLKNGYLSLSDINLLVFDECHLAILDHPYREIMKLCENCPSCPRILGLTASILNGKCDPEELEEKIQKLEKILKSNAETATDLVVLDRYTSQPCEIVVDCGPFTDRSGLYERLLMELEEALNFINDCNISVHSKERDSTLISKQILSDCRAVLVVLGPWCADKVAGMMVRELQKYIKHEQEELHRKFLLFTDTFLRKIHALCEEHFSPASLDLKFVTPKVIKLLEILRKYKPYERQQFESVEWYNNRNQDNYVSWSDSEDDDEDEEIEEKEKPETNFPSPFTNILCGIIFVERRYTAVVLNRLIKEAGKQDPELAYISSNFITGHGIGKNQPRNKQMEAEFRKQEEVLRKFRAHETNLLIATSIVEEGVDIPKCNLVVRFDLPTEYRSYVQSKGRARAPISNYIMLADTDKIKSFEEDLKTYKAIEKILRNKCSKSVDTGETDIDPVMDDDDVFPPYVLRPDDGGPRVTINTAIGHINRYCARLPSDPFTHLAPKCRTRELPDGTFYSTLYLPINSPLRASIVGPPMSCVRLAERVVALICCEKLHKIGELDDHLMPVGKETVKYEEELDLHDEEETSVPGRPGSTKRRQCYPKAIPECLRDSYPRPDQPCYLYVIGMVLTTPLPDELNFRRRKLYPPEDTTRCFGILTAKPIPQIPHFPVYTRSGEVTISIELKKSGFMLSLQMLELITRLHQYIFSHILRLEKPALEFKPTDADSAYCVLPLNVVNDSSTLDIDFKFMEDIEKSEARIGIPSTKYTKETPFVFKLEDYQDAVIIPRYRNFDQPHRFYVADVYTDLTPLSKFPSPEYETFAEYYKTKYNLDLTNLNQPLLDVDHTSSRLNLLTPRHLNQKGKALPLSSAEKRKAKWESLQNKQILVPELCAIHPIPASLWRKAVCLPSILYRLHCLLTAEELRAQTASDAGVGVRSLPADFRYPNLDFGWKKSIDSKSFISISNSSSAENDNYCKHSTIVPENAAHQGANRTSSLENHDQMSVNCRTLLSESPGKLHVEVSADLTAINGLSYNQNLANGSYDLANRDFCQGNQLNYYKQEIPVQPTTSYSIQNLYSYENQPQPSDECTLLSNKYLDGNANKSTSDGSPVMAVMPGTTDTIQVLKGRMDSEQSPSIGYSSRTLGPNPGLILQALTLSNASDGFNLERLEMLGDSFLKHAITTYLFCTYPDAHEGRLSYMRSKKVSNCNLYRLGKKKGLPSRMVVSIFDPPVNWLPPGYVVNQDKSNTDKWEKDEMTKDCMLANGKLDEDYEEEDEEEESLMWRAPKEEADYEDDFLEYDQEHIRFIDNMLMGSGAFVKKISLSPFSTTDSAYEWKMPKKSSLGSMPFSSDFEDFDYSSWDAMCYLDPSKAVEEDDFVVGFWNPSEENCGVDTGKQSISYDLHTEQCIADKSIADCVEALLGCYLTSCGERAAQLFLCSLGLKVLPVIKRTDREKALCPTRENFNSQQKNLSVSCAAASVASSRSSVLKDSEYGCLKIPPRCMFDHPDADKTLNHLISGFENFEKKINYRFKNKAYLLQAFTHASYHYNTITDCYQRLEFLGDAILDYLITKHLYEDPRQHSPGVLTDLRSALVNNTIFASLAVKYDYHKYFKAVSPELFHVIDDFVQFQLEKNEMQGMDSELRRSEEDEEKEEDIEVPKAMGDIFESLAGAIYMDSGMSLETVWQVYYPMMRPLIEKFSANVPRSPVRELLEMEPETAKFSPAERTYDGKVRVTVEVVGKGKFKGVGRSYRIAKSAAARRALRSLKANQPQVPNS
* marks the source's active call; other numbers are inactive results.

SMILES | Dicer inh
COC(=O)c1ccc(C(F)(F)C(F)(F)c2ccc(C(=O)OC)cc2)cc1 | 0.5
CCCCc1ccc(Nc2ncc(C(=O)OCC)c(C(F)(F)F)n2)cc1 | 0.59
Cc1cc(C(C)(C)C)cc(C)c1N1C(=O)CC(Sc2ccc(Cl)cc2)C1=O (configuration not stated) | -2.5
Cc1nc(-c2ccccn2)[nH]c(=O)c1CC1CC1 | 2.6
CCOC(=O)c1c(C)oc2ccc(OCc3ccc(F)cc3Cl)cc12 | -0.24
CC(C)OC(=O)C(C)Oc1ccc2c(=O)c(Oc3ccccc3Br)coc2c1 (configuration not stated) | -0.2
Cc1cc(C)nc(-n2[nH]c(C)c(Cc3ccc(Br)cc3)c2=O)n1 | -1.3
COc1ccc(OC2C(=O)N(CCc3ccc(F)cc3)C2c2ccc3c(c2)OCO3)cc1 (configuration not stated) | 3.3*
CCCN(CCC)C(=O)C1Sc2nnc(C)n2NC1c1ccc(OC)c(Br)c1 (configuration not stated) | -0.82
O=C(C1=C(O)C(=O)N(CCCn2ccnc2)C1c1cccnc1)c1cccs1 (configuration not stated) | 3.1*
Cc1nc(-c2ccc(-c3ccccc3)cc2)cs1 | 0.49
Cc1cc(=O)n2[nH]c(-c3cccs3)cc2n1 | -0.3
CCOC(=O)c1sc2sc(-c3ccn[nH]3)c(C)c2c1C | -0.4
Cn1c(SCc2nc(-c3ccccc3)no2)nnc1-c1cccs1 | 3.1*
COC(=O)c1sc(-c2ccc(Cl)cc2)cc1NC(=O)C(Cl)Cl | -0.77
O=C(ON=C1CCC2(CC1)OCCO2)c1cccc(C(F)(F)F)c1 | -4.3
Cc1c2c(=O)n(-c3nc4ccccc4s3)nc-2cc(O)n1CCc1c[nH]c2ccccc12 | 1.5
CC(=O)OCc1ccc(/C=C(\C#N)S(C)(=O)=O)o1 | -0.08
O=C(NC1CCCCC1)C1CCN(S(=O)(=O)c2ccc(Cl)cc2)CC1 | 0.75
Cc1ccc(OC2CCS(=O)(=O)C2)cc1 (configuration not stated) | 0.65
c1ccc(C2=Nn3c(nnc3-c3ccccc3)SC2)cc1 | 2.7
CC1=CC(C)(C)N2C(=O)C(=O)c3cc(OC(=O)Cc4ccccc4)cc1c32 | 0.5
Cc1ccc(Cn2c(CO)nc3ccccc32)cc1 | 0.06
COc1cccc(OC)c1NC(=O)NC(=O)c1c(OC)c(Br)cc([N+](=O)[O-])c1OC | 8.8
CC[n+]1c(/C=C/C=C2/N(C)c3ccccc3C2(C)C)sc2ccccc21 | 0.57
SMILES | Dicer inh
Cc1cccc(C)c1NC(=O)c1snnc1C | 0.06
COCCCNC(=S)NNC(=S)Nc1ccccc1 | 3.6*
CCn1c2c(c(=O)[nH]c1=O)C(c1ccc(C(C)C)cc1)C1=C(N2)c2ccccc2C1=O (configuration not stated) | 1.4
O=C(Oc1ccccc1)N1CCCCC1 | 0.56
CCOC(=O)c1ccc(NC(=S)NC(C)(C)CO)cc1 | -1.5
Cc1noc(C)c1NC(=O)Nc1cc(C(F)(F)F)cc(C(F)(F)F)c1 | 0.16
Cc1ccc(CSCCNS(=O)(=O)c2ccc3c(c2)OCCO3)cc1 | 0.62
COc1ccc(Cl)cc1NC(=O)c1cnn2c1NC(c1ccco1)CC2C(F)(F)F (configuration not stated) | 3*
Cc1cc(=O)oc(C)c1C(=O)OCC(=O)c1ccc(Br)cc1 | 5*
Cc1cc(CO)cc(C)c1Br | 1.4
COC(=O)CCc1nc2ccccc2nc1OC | 3.5*
CCOC(=O)N1CCC(NS(=O)(=O)c2ccc(Cl)s2)CC1 | -0.17
CCc1cc2c(=O)c(-c3nc4ccccc4n3C)c(C)oc2cc1O | 1.3
Cc1cc2c(cc1C)NC(=O)c1ccccc1C(c1ccccc1)=N2 | 3.1*
CC(C)S(=O)(=O)c1cscc1N1C(=O)c2ccccc2C1=O | 0.17
Cc1n[nH]c(C)c1Sc1nnnn1-c1ccccc1 | -1.7
O=c1sc2sc(=O)sc2s1 | -0.08
Cc1ccc(OCCSc2n[nH]c3nc4ccccc4n23)cc1 | 6.2*
CNC(=O)c1cccc2cccc(Sc3ccccc3C(=O)O)c12 | 25*
CCOC(=O)C1=C(C)Nc2nc3ccccc3n2C1c1ccc(OCC)cc1 (configuration not stated) | -0.39
COc1ccc2c(=O)c(Oc3cc(C)ccc3C)coc2c1 | 0.91
Cc1c(N)cccc1-c1nc2ccccc2o1 | 0.93
COC(=O)c1noc(-c2ccc(F)cc2)n1 | -0.21
COc1ccc(C2C=C(c3ccc(Cl)cc3)NC(=O)C2C#N)cc1 (configuration not stated) | 4.4*
CCCOc1cccc(C2c3c(oc4ccccc4c3=O)C(=O)N2c2nnc(C)s2)c1 (configuration not stated) | -0.58
